By viability is commonly meant a read-out of living cells in per cent, often relative to untreated cells. What is called inhibition is the relative decrease from the control value, in per cent.

The values below come from PubChem BioAssay.

In test [1] the target is ATP-dependent translocase ABCB1 (Homo sapiens) (UniProt P08183). Put plainly: P-glycoprotein substrate transport blockade – cell-based (AID 377; in the data active = fluorescence slope change above about 50%). The following applies: MDR1-expressing cells, fluorescent substrate accumulation slope; stronger effect = higher value; concentration not given here.
ATP-dependent translocase ABCB1 (Homo sapiens), sequence (P08183 whole entry, looked up): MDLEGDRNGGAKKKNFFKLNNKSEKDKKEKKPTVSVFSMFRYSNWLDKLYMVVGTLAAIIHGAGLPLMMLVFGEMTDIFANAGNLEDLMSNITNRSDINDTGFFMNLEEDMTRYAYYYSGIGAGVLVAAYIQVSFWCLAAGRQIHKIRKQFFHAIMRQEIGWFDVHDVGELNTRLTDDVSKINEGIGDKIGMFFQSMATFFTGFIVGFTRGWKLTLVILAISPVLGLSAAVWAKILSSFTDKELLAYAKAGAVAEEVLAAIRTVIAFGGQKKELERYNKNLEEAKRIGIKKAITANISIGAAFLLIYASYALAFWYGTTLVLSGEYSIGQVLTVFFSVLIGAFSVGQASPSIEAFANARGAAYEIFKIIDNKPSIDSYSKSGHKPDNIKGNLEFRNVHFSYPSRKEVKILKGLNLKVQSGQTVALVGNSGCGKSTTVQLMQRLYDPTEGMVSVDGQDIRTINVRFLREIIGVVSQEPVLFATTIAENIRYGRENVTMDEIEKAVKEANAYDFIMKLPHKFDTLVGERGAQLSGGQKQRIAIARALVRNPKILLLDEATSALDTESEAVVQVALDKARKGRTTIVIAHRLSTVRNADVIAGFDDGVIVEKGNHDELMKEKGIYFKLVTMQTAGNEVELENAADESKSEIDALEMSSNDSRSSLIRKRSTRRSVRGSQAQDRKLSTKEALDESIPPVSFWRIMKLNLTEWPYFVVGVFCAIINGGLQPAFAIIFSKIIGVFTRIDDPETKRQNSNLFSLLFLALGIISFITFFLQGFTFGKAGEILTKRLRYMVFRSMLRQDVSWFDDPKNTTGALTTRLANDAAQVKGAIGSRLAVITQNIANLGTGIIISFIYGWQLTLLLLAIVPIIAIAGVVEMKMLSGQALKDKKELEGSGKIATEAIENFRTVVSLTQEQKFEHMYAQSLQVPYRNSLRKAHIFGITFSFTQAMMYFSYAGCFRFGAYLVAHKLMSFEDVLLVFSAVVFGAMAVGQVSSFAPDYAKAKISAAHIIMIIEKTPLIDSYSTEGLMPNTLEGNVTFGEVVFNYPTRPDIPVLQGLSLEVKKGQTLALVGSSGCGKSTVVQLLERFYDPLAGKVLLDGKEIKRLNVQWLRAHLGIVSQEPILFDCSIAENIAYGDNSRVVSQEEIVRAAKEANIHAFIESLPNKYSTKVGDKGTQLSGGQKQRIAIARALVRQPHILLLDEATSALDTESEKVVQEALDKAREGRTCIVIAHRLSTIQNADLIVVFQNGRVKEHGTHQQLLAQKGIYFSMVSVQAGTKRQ
Test [2] in a line: compounds altering viability of human ES cells (AID 493140; call rule not given here;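 note: cells exposed to compounds for four days before counting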). Conditions: human embryonic stem cell survival screen; stronger effect = higher value.
Test [3] can be described thus: P. berghei load reduction in hepatocytes – cell-based, HepG2, luciferase luminescence, HepG2 viability, primary screen (AID 624349; in the data active = parasite load remaining mostly below about 12%, no sharp cut-off; inactive = mostly above about 10%;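 note: 100% = mean of DMSO negative control wells on the same plate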). The following applies: P. berghei liver stage in HepG2, luciferase luminescence, concentration not given here; parasite load remaining: stronger effect = lower value; viability: measured here: HepG2 viability without parasites.
Test [4] can be described thus: viability loss with induced miR-34 in A549 – imaging, A549 dox-inducible miR-34, nuclei and caspase counts, primary screen (AID 1347080). The following applies: A549 miR-34 inducible, Hoechst nuclei count, 48 h.
Test [5] in a line: galactose survival enhancers in mitochondrial complex I cybrids – cell-based, galactose medium, ATP luminescence, primary screen (AID 1645843;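 active = z-score of at least 1.8 in each of two replicates, scored against plate mean and spread of sample wells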;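 note: positive z means more ATP and so rescue of galactose-driven cybrid death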). The following applies: complex I mutant cybrid cells, 72 h, stronger effect = higher value.
Test [6] in a line: compounds altering circadian rhythm period length – cell-based, LOPAC library, luminescence reporter (AID 2774; call rule not given here;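 note: values are relative to mean of DMSO wells on each plate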). The following applies: circadian reporter cells, at 7 µM, actives lie on both sides.
The test system of test [7] is Hepatitis C virus NS3 helicase. Put plainly: blockers of NS3h binding to ssDNA – biochemical, fluorescence polarization, LOPAC1280 library, primary screen (AID 687035; in the data active = inhibition above about 37%). The following applies: Purified HCV NS3 helicase, Cy5-dT15 ssDNA binding fluorescence polarization; stronger effect = higher value; concentration not given here. In general terms: Polarisation of emitted light reports the rotation of a fluorescent probe.

Test [8] is described as follows: compounds altering Cy5-DNA-NS3h complex signal – biochemical, LOPAC1280, artefact control for HCV NS3 helicase inhibitor project (AID 687037; call rule not given here). Conditions: Cy5-DNA-NS3h complex fluorescence interference counterscreen.
The nature of test [9]: chitosan synthesis blockers in C. neoformans – flow cytometry, Cibacron Brilliant Red staining (AID 1347148; call rule not given here;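 note: compound exposure lasted three days at 37 degrees C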). The following applies: Cryptococcus neoformans chitosan, stronger effect = lower value; at 10 µM unless noted. On the technique in general: In flow cytometry, cells or beads pass a laser one at a time.
Setting [10] is: measured here: relative caspase fold change +Dox/-Dox.
[11] abbreviates: measured here: total cells with miR-34 induction, stronger effect = lower value.
[12] abbreviates: measured here: total cells without miR-34 induction.
The mark [13] stands for this setting: stronger effect = lower value, cell number ratio, induced over uninduced.

Each structure is given as a SMILES string. Where “and” joins values, the source holds several entries; their conditions need not be identical. Equal entries are not always repeated. Records with an inconclusive call do not appear. Calls of active or inactive are those of the source.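 Rule for the calls, unless noted: active = compounds whose cell count with miR-34 switched on is under 0.7 times the count with it off; inactive = the rest.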

Turning to `COc1ccc2[nH]c3c(c2c1)CCN=C3C`, the fluorescence slope change in [1] is 83.4% (active). For the same molecule, the survival in [2] was 10.2 (inactive). The parasite load remaining in [3] was 105% (inactive) and 62.3% (inactive). The viability in test [3] is 98.5% and 75.1%. Also, the fold change in test [4] (stronger effect = lower value) is 0.83 (inactive); in test [4] (setting [10]), 1.33. In addition, the cell count in test [4] (setting [11]) was determined as 7960; in test [4] (setting [12]), 9590.

With `COc1cccc([C@@]2(O)CCCCC2CN(C)C)c1` (stereo partly drawn), the fold change is 0.881 (inactive) in [4] (stronger effect = lower value) and 1.09 in test [4] (setting [10]). Further, the results for the cell count in test [4] (setting [11]) and in test [4] (setting [12]) were 9920 and 11300, respectively. Also, the z-score in test [5] is 0.56 (inactive).

With `CC(C)CC(NP(=O)(O)O[C@@H]1O[C@@H](C)[C@H](O)[C@@H](O)[C@H]1O)C(=O)NC(Cc1c[nH]c2ccccc12)C(=O)O` (stereo partly drawn), the period change in test [6] was 0.015 h (inactive). Also, in test [7], the inhibition is -2% (inactive). The fluorescence ratio (interference) in [8] is 1 (inactive). Besides, the fold change was 0.965 (inactive) in [4] (stronger effect = lower value) and 0.942 in test [4] (setting [10]). Also, the cell count stood at 10500 in test [4] (setting [11]) and 10900 in test [4] (setting [12]). Further, in test [5], the z-score is 0.455 (inactive).

For the molecule `CCCCCCCCCCCCCCCCOC[C@@H](O)COP(=O)([O-])OCC[N+](C)(C)C`, the survival in test [2] is 114 (inactive). Besides, the fold change in test [4] (stronger effect = lower value) was 0.982 (inactive) and 0.938 (inactive); in test [4] (setting [10]) it was 1.56 and 0.831. Also, the cell count in [4] (setting [11]) was 5950 and 5610; in [4] (setting [12]), 6060 and 5980.

`C/C=C1/C[C@@H](C)[C@](O)(CO)C(=O)OCC2=CCN3CC[C@@H](OC1=O)[C@@H]23`: in test [1], the fluorescence slope change was 18.1% (inactive). Besides, the survival in test [2] is 3.83 (inactive). The parasite load remaining in test [3] is 209% (inactive) and 79.8% (inactive). For the same molecule, the viability in test [3] is 107% and 75%. For the same molecule, the fold change was 0.877 (inactive) in [4] (stronger effect = lower value) and 2.22 in [4] (setting [10]). Also, the figures for the cell count in test [4] (setting [11]) and in test [4] (setting [12]) were 8650 and 9870, respectively.

Turning to `CCCCCCCCCCCCCCCCOC[C@H](COP(=O)([O-])OCC[N+](C)(C)C)OC(C)=O`, the survival in test [2] is 57.8 (inactive). For the same molecule, the fold change in test [4] (stronger effect = lower value) was 0.933 (inactive) and 0.881 (inactive); in [4] (setting [10]), 1.16 and 1.84. The cell count in test [4] (setting [11]) is 5630 and 5430; in test [4] (setting [12]) it was 6040 and 6160.

For `CN1CC[C@@]23CCCCC2C1Cc1ccc(O)cc13` (stereo partly drawn), the fold change is 0.886 (inactive) in test [4] (stronger effect = lower value) and 1.9 in test [4] (setting [10]). Besides, the cell count in [4] (setting [11]) turned out to be 9070; in test [4] (setting [12]) it was 10200. The z-score in test [5] is 0.545 (inactive).

With `CN1CC[C@]2(c3cccc(O)c3)Cc3nc4ccccc4cc3CC2C1` (stereo partly drawn), the fold change is 0.813 (inactive) in test [4] (setting [13]) and 1.31 in test [4] (setting [10]). Besides, the results for the cell count in test [4] (setting [11]) and in test [4] (setting [12]) were 7470 and 9190, respectively. The z-score in test [5] is -0.555 (inactive).

As for `C[C@@H]1NCCc2cc(O)c(O)cc21`, the fluorescence slope change in [1] was -10.9% (inactive). Besides, the survival in [2] is 6 (inactive). Also, in test [3], the parasite load remaining was 75.9% (inactive) and 47.5% (inactive). For the same molecule, the viability in test [3] was 120% and 73.8%. Further, the fold change in test [4] (setting [13]) was 0.841 (inactive); in test [4] (setting [10]), 1.51. Besides, the values for the cell count in test [4] (setting [11]) and in test [4] (setting [12]) were 8760 and 10400, respectively.

For `CC[C@]1(O)CCC2C3CCC4=CCCCC4C3CC[C@@]21C` (stereo partly drawn), the fold change in test [4] (stronger effect = lower value) was 1.01 (inactive); in test [4] (setting [10]), 1.28. Moreover, the values for the cell count in test [4] (setting [11]) and in test [4] (setting [12]) were 5670 and 5590, respectively. Moreover, the z-score in [5] is -0.425 (inactive).

For `O=C1C=C2C=C[C@@H]3CC2(O1)[C@H]1CCCCN31`, the fluorescence slope change in test [1] is 28.7% (inactive). The survival in test [2] was 2.33 (inactive). Further, the parasite load remaining in test [3] was 0.53% (active). Moreover, the viability in test [3] amounted to 98.2%. The fold change in test [4] (stronger effect = lower value) is 0.999 (inactive); in [4] (setting [10]), 0.949. For the same molecule, the cell count in [4] (setting [11]) and in test [4] (setting [12]) was 2810 throughout.

For the molecule `CCN1C[C@@]2(COC)C3[C@@H](OC)[C@H]4[C@@H]1[C@@]3(C1C[C@@]3(O)[C@H](OC(=O)c5ccccc5)C1[C@]4(OC(C)=O)[C@@H](O)[C@H]3OC)[C@@H](OC)C[C@H]2O` (stereo partly drawn), in test [2], the survival was 3.83 (inactive). Further, in test [3], the parasite load remaining was 56% (inactive) and 73.1% (inactive). The viability in test [3] was 104% and 80.1%. The fold change was 0.874 (inactive) in test [4] (stronger effect = lower value) and 1.14 in [4] (setting [10]). Moreover, the cell count in test [4] (setting [11]) is 8650; in [4] (setting [12]), 9900.

Consider `COc1ccn(C)c(=O)c1C#N`, for which the survival in test [2] is 4.25 (inactive). Further, the parasite load remaining in [3] was 84.9% (inactive). Also, in test [3], the viability came out at 97.3%. The values for the fold change in test [4] (stronger effect = lower value) and in [4] (setting [10]) were 0.883 (inactive) and 1.32, respectively. For the same molecule, the cell count was 9150 in test [4] (setting [11]) and 10400 in [4] (setting [12]).

Consider `C=C(C)CN1CC[C@]23c4c5ccc(O)c4OC2c2[nH]c4ccccc4c2C[C@@]3(O)C1C5` (stereo partly drawn), for which the fold change in test [4] (stronger effect = lower value) was 0.245 (active); in test [4] (setting [10]), 1.96. Besides, the cell count in [4] (setting [11]) was 761; in [4] (setting [12]), 3110. The z-score in [5] was -1.44 (inactive).

As to `CNCC(O)c1ccc(O)c(OC)c1` (stereo not drawn), in [1], the fluorescence slope change was 189% (active). Also, in test [2], the survival is 30.2 (inactive). Further, in test [3], the parasite load remaining was 40.2% (inactive) and 98.3% (inactive). Also, the viability in test [3] was 47.9% and 90.3%. The fold change in test [4] (setting [13]) was 0.905 (inactive); in test [4] (setting [10]), 1.46. Also, the results for the cell count in test [4] (setting [11]) and in test [4] (setting [12]) were 8830 and 9760, respectively.

`Oc1cc2c(cc1O)C1c3ccccc3CNC1CC2` (stereo not drawn): the fold change is 0.881 (inactive) in test [4] (setting [13]) and 2.62 in [4] (setting [10]). Moreover, the cell count in [4] (setting [11]) was found to be 9630; in test [4] (setting [12]) it was 10900. Also, the z-score in test [5] was -1.86 (inactive).

On to `CN1[C@@H]2CC(=O)C[C@H]1[C@H](O)C2`, for which, in test [3], the parasite load remaining was 87.8% (inactive). In [3], the viability came out at 81.1%. Also, the results for the fold change in test [4] (setting [13]) and in test [4] (setting [10]) were 0.914 (inactive) and 0.592, respectively. Further, the cell count in test [4] (setting [11]) was 8350; in [4] (setting [12]), 9140.

Take `CCCCCc1cc(O)c2c(c1)OC(C)(C)[C@H]1CCC(C(=O)O)=CC21` (stereo partly drawn): the fold fluorescence in test [9] was 7.25 (inactive).

Turning to `C[C@]12CC3SC3C[C@@H]1CC[C@@H]1[C@@H]2CC[C@]2(C)[C@@H](O)CC[C@@H]12` (stereo partly drawn), in test [2], the survival was 17.5 (inactive). Further, the parasite load remaining in test [3] was 87.8% (inactive). Moreover, the viability in [3] was 72.9%. For the same molecule, the results for the fold change in test [4] (stronger effect = lower value) and in test [4] (setting [10]) were 0.913 (inactive) and 0.52, respectively. The cell count in [4] (setting [11]) amounted to 9130; in test [4] (setting [12]) it was 10000.

On to `Cc1c(C(=O)c2cccc3ccccc23)c2cccc3c2n1[C@@H](CN1CCOCC1)CO3`, for which, in [9], the fold fluorescence is 4.51 (inactive).

As to `C[C@@H]1O[C@@H](O[C@@H]2C=C3CCC4C(CC[C@]5(C)[C@@H](c6ccc(=O)oc6)CC[C@]45O)[C@@]3(C)CC2)[C@H](O)[C@H](O)[C@H]1O` (stereo partly drawn), the parasite load remaining in test [3] was 0.58% (inactive). Besides, in test [3], the viability was found to be 13.4%. Further, the fold change is 1.51 (inactive) in [4] (setting [13]) and 0.74 in [4] (setting [10]). For the same molecule, the cell count in [4] (setting [11]) was determined as 696; in test [4] (setting [12]) it was 460.
